Experimental data taken from the supplement of paper PMC8253809.

Key:
Test in all cases: growth inhibition (% activity, log2 RLU normalised to DMSO / staurosporine); higher = more growth inhibition
Conditions in all cases: 33 µM
[1] = test system: DIPGX29 (H3.3 K27M diffuse intrinsic pontine glioma line)
In short: (§1)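 In triplicate, pHGG cell lines and H9-derived neural stem cells were treated for 7 days at 37 °C, 5% CO2 with approved drugs at a single final concentration of about 33 μM, added by pin tool. CellTiter-Glo luminescence, after log2 transformation, was normalised on each plate to % activity between solvent and positive control wells. Growth inhibition is reported as the median across replicates.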

[2] = test system: DIPGX37 (H3.3 K27M diffuse intrinsic pontine glioma line)
In short: as §1

[3] = test system: DIPGX7 (H3.3 K27M diffuse intrinsic pontine glioma line)
In short: as §1

[4] = test system: DIPGX9 (diffuse intrinsic pontine glioma line)
In short: as §1

[5] = test system: HGGX39 (paediatric high-grade glioma line)
In short: as §1

[6] = test system: HGGX6 (H3.3 G34R paediatric high-grade glioma line)
In short: as §1

[7] = test system: HNSC
In short: as §1

[8] = test system: SUDIPGIV (diffuse intrinsic pontine glioma line)
In short: as §1

[9] = test system: SUDIPGVI (diffuse intrinsic pontine glioma line)
In short: as §1

[10] = test system: SUDIPGXIII (diffuse intrinsic pontine glioma line)
In short: as §1

`Cc1cccc(C)c1OCC(=O)N[C@@H](Cc1ccccc1)[C@@H](O)C[C@H](Cc1ccccc1)NC(=O)[C@H](C(C)C)N1CCCNC1=O` showed a growth inhibition [1] of -0.115%, a growth inhibition [2] of 1.21% and a growth inhibition [3] of -0.846%. It also gave a growth inhibition [4] of 1.07%, a growth inhibition [5] of -0.0767% and a growth inhibition [6] of 1.3%. It also gave a growth inhibition [7] of 0.148%, a growth inhibition [8] of -2.8% and a growth inhibition [9] of -1.16%. For the same compound, the growth inhibition [10] was -0.606%.
`CC(C)(C)c1ccc(C(O)CCCN2CCC(C(O)(c3ccccc3)c3ccccc3)CC2)cc1` (stereo not given) gave a growth inhibition [1] of -0.594%, a growth inhibition [2] of -0.074% and a growth inhibition [3] of 0.488%. It also gave a growth inhibition [4] of 0.591%, a growth inhibition [5] of 2.84% and a growth inhibition [6] of 1.58%. For the same compound, the growth inhibition [7] was 0.144%, the growth inhibition [8] was -0.418% and the growth inhibition [9] was -2.2%. The growth inhibition [10] was -0.826%.
`N#C[C@@H]1C[C@@H]2C[C@@H]2N1C(=O)[C@@H](N)C12CC3CC(CC(O)(C3)C1)C2` was tested, and the growth inhibition [1] was 2.2%, the growth inhibition [2] was 1.41% and the growth inhibition [3] was 1.21%. It also gave a growth inhibition [4] of 0.435%, a growth inhibition [5] of 5.53% and a growth inhibition [6] of 2.65%. It also gave a growth inhibition [7] of 8.15%, a growth inhibition [8] of 7.37% and a growth inhibition [9] of 2.7%. It also gave a growth inhibition [10] of 7.88%.
For `CN(C)CCN(Cc1cccs1)c1ccccn1`, the growth inhibition [1] was 1.96%, the growth inhibition [2] was 3.64% and the growth inhibition [3] was 1.81%. It also gave a growth inhibition [4] of 0.429%, a growth inhibition [5] of 5.09% and a growth inhibition [6] of 1.78%. The growth inhibition [7] was 2.78%, the growth inhibition [8] was 0.871% and the growth inhibition [9] was 3.63%. For the same compound, the growth inhibition [10] was 0.391%.
`CN(C)c1ccc(C(=C2C=CC(=[N+](C)C)C=C2)c2ccc(N(C)C)cc2)cc1` gave a growth inhibition [1] of 39.6%, a growth inhibition [2] of 42.1% and a growth inhibition [3] of 42.3%. For the same compound, the growth inhibition [4] was 41.4%, the growth inhibition [5] was 51.4% and the growth inhibition [6] was 48.2%. For the same compound, the growth inhibition [7] was 72.2%, the growth inhibition [8] was 43.1% and the growth inhibition [9] was 50%. The growth inhibition [10] was 74.4%.
`OCCN(CCO)c1nc(N2CCCCC2)c2nc(N(CCO)CCO)nc(N3CCCCC3)c2n1` gave a growth inhibition [1] of -2.31%, a growth inhibition [2] of -0.429% and a growth inhibition [3] of -1.26%. The growth inhibition [4] was -0.332%, the growth inhibition [5] was 2.38% and the growth inhibition [6] was 1.04%. The growth inhibition [7] was -0.178%, the growth inhibition [8] was -1.52% and the growth inhibition [9] was -2.93%. The growth inhibition [10] was 1.36%.
`COc1c(N2CCNC(C)C2)c(F)cc2c(=O)c(C(=O)O)cn(C3CC3)c12` (stereo not given) was tested, and the growth inhibition [1] was 0.952%, the growth inhibition [2] was -1.73% and the growth inhibition [3] was 2.3%. For the same compound, the growth inhibition [4] was 1.28%, the growth inhibition [5] was 4.77% and the growth inhibition [6] was 0.493%. For the same compound, the growth inhibition [7] was 8.87%, the growth inhibition [8] was 1% and the growth inhibition [9] was 2.31%. It also gave a growth inhibition [10] of 1.42%.
With `CCOC(=O)[C@H](CCc1ccccc1)N[C@@H](C)C(=O)N1CCC[C@H]1C(=O)O` the growth inhibition [1] was 1.73%, the growth inhibition [2] was -8.18% and the growth inhibition [3] was 0.205%. The growth inhibition [4] was 0.307%, the growth inhibition [5] was 0.569% and the growth inhibition [6] was -0.623%. It also gave a growth inhibition [7] of 1.11%, a growth inhibition [8] of -1.94% and a growth inhibition [9] of -1.02%. The growth inhibition [10] was -3.41%.
Work on `C[C@H](Cc1cc2c(c(C(N)=O)c1)N(CCCO)CC2)NCCOc1ccccc1OCC(F)(F)F` yielded a growth inhibition [1] of 1.54%, a growth inhibition [2] of 2.46% and a growth inhibition [3] of 0.991%. The growth inhibition [4] was -0.478%, the growth inhibition [5] was 0.741% and the growth inhibition [6] was -0.678%. It also gave a growth inhibition [7] of 3.54%, a growth inhibition [8] of 1.64% and a growth inhibition [9] of 1.49%. For the same compound, the growth inhibition [10] was -1.83%.
`O=c1cc[nH]c(=S)[nH]1` showed a growth inhibition [1] of 1.29%, a growth inhibition [2] of 1.68% and a growth inhibition [3] of 2.17%. It also gave a growth inhibition [4] of 2.37%, a growth inhibition [5] of 0.218% and a growth inhibition [6] of -1.78%. It also gave a growth inhibition [7] of 36.9%, a growth inhibition [8] of 1.67% and a growth inhibition [9] of -6.46%. It also gave a growth inhibition [10] of 0.601%.
For `CC(C)(OCc1nn(Cc2ccccc2)c2ccccc12)C(=O)O`, the growth inhibition [1] was -3.94%, the growth inhibition [2] was -1.16% and the growth inhibition [3] was -1.8%. It also gave a growth inhibition [4] of -2.2%, a growth inhibition [5] of -3.82% and a growth inhibition [6] of -4.18%. The growth inhibition [7] was -2.36%, the growth inhibition [8] was -3.25% and the growth inhibition [9] was -2.56%. It also gave a growth inhibition [10] of 0.0548%.
